The campaign covered roughly 400,000 compounds. About 13,000 (3.2%) were called active. Where a call stands in place of a potency, no number is given. About 18% were inconclusive and are not listed. Calls come from the whole dose curve; as a rule, active = well fitted cell-killing curve with a large enough effect; inconclusive = small, poorly fitted or top-dose-only effect, or effect the other way; inactive = flat fitted curve, though single readings scatter. Only a selection was taken, and actives are over-represented in it overall.
assay: qHTS assay for MDR1-selective chemotherapeutics: Primary screen using the drug-selected MDR subline cells KB-V1; details: KB-V1 MDR cells viability, CellTiter-Glo, 72 h; series mostly up to 46.1 µM; note: nearly all actives have a fitted effect of over 60% in size
How it was run: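 Potencies derive from concentration-effect curves fitted to normalized luminescence (CellTiter-Glo) of KB-V1 cells treated for 72 h at 37 degrees C in phenol-red-free DMEM containing 10% FBS.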
Potency is the fitted concentration of half-maximal effect.

**Q.** For `O=C(NC1CCCC1)C(c1ccc(Cl)cc1)N(C(=O)c1csnn1)C1CC1` (centres undefined), which Potency is on record?
**A.** inactive

**Q.** Which Potency does the source give for `Cc1cccc(C)c1N1CCN(S(=O)(=O)N2CCOCC2)CC1` here?
**A.** 16.4 µM (active)

**Q.** Which Potency does the source give for `COc1c(C)cc(C(O)c2ncc(-c3cccc(C(F)(F)F)c3)[nH]2)cc1C` (centres undefined) here?
**A.** inactive

**Q.** With `COCCCN1C(=O)C(CC(=O)NCc2cccs2)CC(C(=O)N2CCOCC2)=C1C` (centres undefined) as the compound, how does the Potency read?
**A.** inactive

**Q.** For `COc1cc(CNc2ncnc3c2ncn3[C@H]2CN(Cc3cccs3)C[C@@H](CO)O2)cc(OC)c1OC`, which Potency is on record?
**A.** inactive

**Q.** With `CCC(=O)N1CCc2cc(Br)cc(S(=O)(=O)CCC(=O)NCc3ccccc3OC)c21` as the compound, how does the Potency read?
**A.** inactive

**Q.** For `Cc1ccc(S(=O)(=O)N(c2cccc(C)c2)C2CCS(=O)(=O)C2)cc1` (centres undefined), which Potency is on record?
**A.** 16.4 µM (active)

**Q.** With `Cc1nn(-c2ccccc2)c(Cl)c1/C=C/C(=O)c1ccc(O)cc1` as the compound, how does the Potency read?
**A.** 20.6 µM (active)

**Q.** With `NC(=O)Cn1cc(/C=N\NS(=O)(=O)c2ccccc2)c2ccccc21` as the compound, how does the Potency read?
**A.** inactive

**Q.** Which Potency does the source give for `O=C(Nc1nnc(CCc2ccccc2)s1)C1CCCO1` (centres undefined) here?
**A.** inactive

**Q.** For `CN(C)C(CNC(=O)c1cc2ccccc2o1)c1ccccc1` (centres undefined), which Potency is on record?
**A.** 16.4 µM (active)

**Q.** With `N=c1c2c3c(sc2ncn1CCCN1CCOCC1)CCCCC3` as the compound, how does the Potency read?
**A.** 8.2 µM (active)

**Q.** For `CSc1ncnc2c1ncn2CC(=O)C1CCC2C3CCC4=CC(=O)CCC4(C)C3CCC12C` (centres undefined), which Potency is on record?
**A.** 23.1 µM (active)

**Q.** For `C[C@@H]1CN([C@H](C)CO)C(=O)CCCn2nncc2CO[C@@H]1CN(C)S(=O)(=O)c1cccc(C#N)c1`, which Potency is on record?
**A.** inactive

**Q.** Which Potency does the source give for `O=c1oc(/C=C/c2ccccc2)nc2ccccc12` here?
**A.** inactive

**Q.** With `CN(C)C(CNC(=O)c1cc(Br)c(Br)s1)c1ccco1` (centres undefined) as the compound, how does the Potency read?
**A.** inactive

**Q.** Which Potency does the source give for `O=S(=O)(c1ccc(SCc2ccccc2)nc1)N1CCCCCC1` here?
**A.** inactive

**Q.** For `CCn1c2c(c(=O)n3ncc(C(=O)N4CCN(c5ccccc5)CC4)c13)CN(Cc1ccc(OC)cc1)CC2`, which Potency is on record?
**A.** inactive

**Q.** With `CCN1C(=O)[C@@H]2[C@@H]3CN(S(=O)(=O)c4ccccc4C)[C@@H](c4ccc(Cl)cc4)[C@@H]3C(=O)C[C@@H]2C1=O` as the compound, how does the Potency read?
**A.** inactive

**Q.** Which Potency does the source give for `CSCCC(NC(=O)c1ccccc1)C(=O)N1CCCCCCC1` (centres undefined) here?
**A.** inactive

**Q.** Which Potency does the source give for `O=C(c1ccccc1)c1cc(-c2ccccn2)c(N2CCOCC2)s1` here?
**A.** 8.2 µM (active)

**Q.** With `Oc1ccc(-c2nc3ccccc3nc2-c2ccc(O)cc2O)c(O)c1` as the compound, how does the Potency read?
**A.** inactive

**Q.** With `NC(=O)c1c(NC(=O)CSc2nnc(-c3ccco3)n2N)sc2c1CCCC2` as the compound, how does the Potency read?
**A.** inactive

**Q.** Which Potency does the source give for `COc1ccc(-c2coc3c(C(=O)NC(C)C)cccc23)c(C)c1` here?
**A.** inactive

**Q.** With `COc1cc(-c2nnc(NC(=O)CS(=O)(=O)c3ccc(Cl)cc3)o2)cc(OC)c1OC` as the compound, how does the Potency read?
**A.** inactive

**Q.** For `Cc1cccc2c1-c1sc(C(=O)Nc3ccc(F)cc3F)cc1CO2`, which Potency is on record?
**A.** inactive

**Q.** Which Potency does the source give for `Cc1cccc(S(=O)(=O)N(C)C[C@@H]2OCc3cnnn3CCCC(=O)N([C@H](C)CO)C[C@@H]2C)c1` here?
**A.** inactive

**Q.** For `Cc1ccc(N2CC(c3nnc(Cc4ccccc4Cl)o3)CC2=O)cc1` (centres undefined), which Potency is on record?
**A.** inactive

**Q.** Which Potency does the source give for `COc1cc(OC)cc(C2=Cc3ccccc3C(CC(=O)c3ccco3)N2c2ccc(-c3cnc(OC)nc3)cc2)c1` (centres undefined) here?
**A.** inactive

**Q.** Which Potency does the source give for `COc1ccc(CN2CCC(C)(Oc3cccc(F)c3)C2)c2ccccc12` (centres undefined) here?
**A.** inactive

**Q.** Which Potency does the source give for `CC(OC(=O)c1ccc(NC(=O)CC#N)cc1)C(=O)Nc1ccc(S(=O)(=O)N2CCCC2)cc1` (centres undefined) here?
**A.** inactive

**Q.** Which Potency does the source give for `COc1ccc(-c2c(C)cc3oc(=O)cc(-c4ccccc4)c3c2C)cc1OC` here?
**A.** inactive

**Q.** With `COc1ccc(CCNC(=O)CCCCn2c(=O)c3ccccc3n(Cc3ccccc3C)c2=O)cc1OC` as the compound, how does the Potency read?
**A.** inactive

**Q.** For `COc1cc(C(=O)N(Cc2ccc(N(C)C)cc2)C2CCS(=O)(=O)C2)cc(OC)c1OC` (centres undefined), which Potency is on record?
**A.** inactive

**Q.** For `CC(C)C[C@H]1CNC(=O)C(=O)N1C[C@@H]1CCCN1C[C@H](Cc1ccccc1)N1C[C@H](CC(C)C)N(CC2CCCCCC2)C(=O)C1=O`, which Potency is on record?
**A.** inactive

**Q.** With `Cc1cc2nn(-c3ccc(Cl)cc3)nc2cc1NC(=O)C(C)C` as the compound, how does the Potency read?
**A.** inactive

**Q.** For `COC(=O)C[C@@H]1C=C[C@@H](NC(=O)c2ccc3c(c2)OCO3)[C@@H](CO)O1`, which Potency is on record?
**A.** inactive

**Q.** Which Potency does the source give for `C[C@@H]1CN([C@H](C)CO)C(=O)CCCn2cc(nn2)CO[C@H]1CN(C)S(=O)(=O)c1ccc(Oc2ccccc2)nc1` here?
**A.** inactive

**Q.** For `N#CCSc1nc2ccc(N3CCOCC3)cc2c(=O)n1CCc1ccccc1`, which Potency is on record?
**A.** 3.26 µM (active)

**Q.** Which Potency does the source give for `CCOC(=O)N1CCN(C(c2ccnc3ccccc23)c2nnnn2-c2c(C)cccc2C)CC1` (centres undefined) here?
**A.** inactive

**Q.** For `C[C@@H]1NC(=O)[C@@]2(C)[C@@H](c3ccccc3)[C@H]3COc4ccccc4[C@@H]3N2C1=O`, which Potency is on record?
**A.** inactive

**Q.** For `C[C@H](CO)N1C[C@H](C)[C@H](CN(C)C(=O)c2ccncc2)OCc2ccccc2-c2c(n(C)c3ccccc23)C1=O`, which Potency is on record?
**A.** inactive

**Q.** With `CCN1C(=O)c2ccccc2S(=O)c2ccc(C(=O)NCc3ccc(F)cc3)cc21` (centres undefined) as the compound, how does the Potency read?
**A.** inactive

**Q.** With `C[C@H]1CN([C@@H](C)CO)C(=O)c2cc(-c3ccccc3F)cnc2O[C@H]1CN(C)C(=O)C1CCOCC1` as the compound, how does the Potency read?
**A.** inactive

**Q.** With `CC1CCCCN1Cc1c(O)ccc2c(=O)c(-c3cccc(Cl)c3)c(C(F)(F)F)oc12` (centres undefined) as the compound, how does the Potency read?
**A.** inactive

**Q.** For `COc1cc(NC(=O)Cn2nc(-c3ccc(C)c(C)c3)ccc2=O)cc(OC)c1`, which Potency is on record?
**A.** inactive

**Q.** With `C/C(CC(=O)NCc1ccc(Cl)cc1)=N\NC(=O)COc1ccc(C)cc1Br` as the compound, how does the Potency read?
**A.** 8.2 µM (active)

**Q.** For `C[C@H](CO)N1C[C@H](C)[C@H](CN(C)C(=O)Nc2ccc3c(c2)OCO3)Oc2ncc(Br)cc2C1=O`, which Potency is on record?
**A.** inactive

**Q.** With `Fc1ccc2[nH]c3c(N4CCSCC4)ncnc3c2c1` as the compound, how does the Potency read?
**A.** 3.26 µM (active)

**Q.** With `O=C1OCCC1=COCCCCOC=C1CCOC1=O` as the compound, how does the Potency read?
**A.** inactive

**Q.** For `Cc1cc(=O)[nH]c(SCC(=O)Nc2ccc(Br)cc2)n1`, which Potency is on record?
**A.** inactive

**Q.** For `O=C(CSc1nnc(-c2ccncc2)n1-c1ccccc1)Nc1ccc(Cl)c(Cl)c1`, which Potency is on record?
**A.** inactive

**Q.** Which Potency does the source give for `Fc1ccc(-c2nnc(CSc3nnc(-c4ccc5c(c4)OCO5)o3)o2)cc1` here?
**A.** inactive

**Q.** Which Potency does the source give for `O=S1(=O)CC(N2CCN(Cc3ccccc3F)CC2)CN1Cc1cn(Cc2cccc(C(F)(F)F)c2)nn1` (centres undefined) here?
**A.** inactive

**Q.** With `CC(O)(c1cccc(F)c1)c1nc(-c2ccc3c(c2)OCO3)cs1` (centres undefined) as the compound, how does the Potency read?
**A.** inactive

**Q.** For `CN(C)c1cccc(C(=O)Nc2nc3ccc(S(=O)(=O)NC(C)(C)C)cc3s2)c1`, which Potency is on record?
**A.** 20.6 µM (active)

**Q.** With `COC(=O)c1cc(C(=O)OC)cc(N2C(=O)CC(N3CCN(c4ccccc4)CC3)C2=O)c1` (centres undefined) as the compound, how does the Potency read?
**A.** inactive

**Q.** With `Cc1ccc(C)c(NC(=O)CSc2nc3c(oc4ccccc43)c(=O)n2-c2ccccc2)c1` as the compound, how does the Potency read?
**A.** 7.31 µM (active)

**Q.** For `Cc1nc(/N=C(\N)NC(=O)NC2CCCCC2)nc2ccccc12`, which Potency is on record?
**A.** 5.17 µM (active)

**Q.** Which Potency does the source give for `Cc1ccc(Cl)cc1-n1ncc2c(N3CCC(C(N)=O)CC3)ncnc21` here?
**A.** inactive

**Q.** With `O=C(NCc1ccc(F)cc1)c1ccc2nc(N3CCCCC3)sc2c1` as the compound, how does the Potency read?
**A.** inactive

**Q.** With `Cc1ccc(Nc2c(-c3ccc(C)cc3)nc3cnccn23)cc1` as the compound, how does the Potency read?
**A.** inactive

**Q.** Which Potency does the source give for `Cc1ccc(C(=O)OCc2nc(N)nc(Nc3ccccc3C)n2)cc1` here?
**A.** inactive

**Q.** With `Cc1ccc(S(=O)(=O)N(Cc2cc3ccccc3[nH]c2=O)CC2CCCO2)cc1` (centres undefined) as the compound, how does the Potency read?
**A.** inactive
